Source: PubChem BioAssay
Active and inactive are the calls of the source.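 How the source made its calls, unless noted: active means fluorescence slope after compound addition differing from the mean of all screened samples at 99.7% confidence, in either direction; inactive means the rest.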

What was measured:
[1] = inhibitors of TNFa-induced NFkB p65 translocation, primary screen, imaging, HUVEC, MLSMR starter and 10KST1 sets (AID 438;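 active means inhibition above 20% together with a positive visual image hit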;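 further: compound added about 3h40 before a 20 min TNFalpha stimulation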;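 on inhibition: signal is the nuclear over cytoplasmic p65 intensity ratio per well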); conditions: HUVEC TNFa-induced p65 nuclear translocation; cell count: measured here: nuclei count (cytotoxicity indicator), at 2.08 µM; inhibition: at 2 µM, stronger effect = higher value, 0% TNFa-plus-vehicle, 100% no-TNFa wells
[2] = reduction of polyQ htt aggregates in cells – imaging, exon1htt(103Q)mCFP cells, high-content imaging, primary screen (AID 483;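 active means visual image review flags a hit and inhibition of aggregation exceeds 20%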;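 further: compound exposure lasted 3 days before fixation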;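 on nuclei count: percent of the per-plate median nuclei count of sample wells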); conditions: exon1htt(103Q)mCFP cell line, aggregate imaging, at 2 µM; inhibition of aggregation: stronger effect = higher value; nuclei count: measured here: cell count, toxicity
[3] = endothelial E-selectin expression blockers – imaging, HUVEC, immunofluorescence, MLSMR starter and 10KST1 sets, primary screen (AID 487;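 active means visually confirmed hit in the image check and inhibition above 20%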;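 on inhibition: signal is fraction of cell area covered by stained E-selectin grains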;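 on nuclei count: 100% = median nuclei count of all wells on the same plate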); conditions: HUVEC TNFalpha-induced E-selectin immunofluorescence imaging, at 2 µM; inhibition: stronger effect = higher value; nuclei count: measured here: cell number, toxicity
[4] = biological target: Voltage-gated potassium channel subunit beta-2 (Rattus norvegicus) (UniProt P62483); experiment: inhibitors of rat Kvbeta2 reductase activity – biochemical, NADPH fluorescence, primary screen (AID 622;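 active means fluorescence slope higher than the sample average by over 3 SD, cut at about -0.22 in these data, passing the limit was not always enough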;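 further: slope of raw intensity against log time taken from 70 to 1610 s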); conditions: recombinant KvBeta, 4-cyanobenzaldehyde reduction, at 10 µM, stronger effect = higher value
[5] = biological target: Voltage-gated potassium channel subunit beta-2 (Rattus norvegicus) (UniProt P62483); experiment: enhancers of rat Kvbeta2 NADPH turnover – biochemical, NADPH fluorescence, primary screen (AID 623;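 active means NADPH fluorescence slope more negative than the mean of all samples by about 3 SD, 99.7% confidence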;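 further: fluorescence intensity change per second fitted from 20 to 320 s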); conditions: Recombinant KvBeta, NADPH fluorescence decrease slope, 10 min; at 10 µM; stronger effect = lower value
[6] = biological target: Alpha-2C adrenergic receptor (Homo sapiens) (UniProt P18825); experiment: compounds altering alpha2C-coupled GIRK flux – cell-based, HEK293 alpha2C/GIRK1/2, thallium flux, primary screen (AID 624); conditions: thallium flux BTC fluorescence, at 10 µM, actives lie on both sides;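 further: slope of fluorescence ratio to pre-addition baseline per second over 15 to 24 s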
[7] = blockers of RIG-like receptor reporter activation – cell-based, Sendai virus stimulus, luciferase, 10K MLSCN set, TLR/RLR signaling modifier project, primary screen (AID 602276;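 active means inhibition at or above 50% at 10 µM; inactive means inhibition below 50%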;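 further: firefly luciferase from ISG56 promoter only with Renilla not read in this screen; 0% = Sendai virus plus DMSO and 100% = medium plus DMSO without virus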); conditions: HEK293 RL24 IRF3 luciferase reporter, at 10 µM, stronger effect = higher value
[8] = TLR3 IRF3 reporter activation blockers – cell-based, poly I:C stimulus, luciferase, 10K MLSCN set, primary screen (AID 602277;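 active means inhibition of the reporter signal at or above 50%; inactive means inhibition below 50%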); conditions: HEK293-TLR3 RL24 IRF3 luciferase reporter, at 10 µM, stronger effect = higher value

Alpha-2C adrenergic receptor (Homo sapiens), sequence (P18825 whole entry, looked up): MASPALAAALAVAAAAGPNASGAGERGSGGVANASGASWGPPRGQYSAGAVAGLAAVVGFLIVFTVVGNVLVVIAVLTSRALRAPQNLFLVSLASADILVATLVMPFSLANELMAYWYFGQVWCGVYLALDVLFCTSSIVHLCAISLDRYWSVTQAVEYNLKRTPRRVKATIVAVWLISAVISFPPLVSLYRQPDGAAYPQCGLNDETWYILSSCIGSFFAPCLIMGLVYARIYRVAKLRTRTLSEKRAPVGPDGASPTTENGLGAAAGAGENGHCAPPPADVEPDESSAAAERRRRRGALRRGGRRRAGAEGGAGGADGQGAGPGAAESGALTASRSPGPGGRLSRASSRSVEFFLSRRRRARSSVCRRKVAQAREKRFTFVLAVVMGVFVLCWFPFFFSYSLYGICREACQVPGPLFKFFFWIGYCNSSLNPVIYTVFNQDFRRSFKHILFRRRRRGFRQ
Voltage-gated potassium channel subunit beta-2 (Rattus norvegicus), sequence (P62483 whole entry, looked up): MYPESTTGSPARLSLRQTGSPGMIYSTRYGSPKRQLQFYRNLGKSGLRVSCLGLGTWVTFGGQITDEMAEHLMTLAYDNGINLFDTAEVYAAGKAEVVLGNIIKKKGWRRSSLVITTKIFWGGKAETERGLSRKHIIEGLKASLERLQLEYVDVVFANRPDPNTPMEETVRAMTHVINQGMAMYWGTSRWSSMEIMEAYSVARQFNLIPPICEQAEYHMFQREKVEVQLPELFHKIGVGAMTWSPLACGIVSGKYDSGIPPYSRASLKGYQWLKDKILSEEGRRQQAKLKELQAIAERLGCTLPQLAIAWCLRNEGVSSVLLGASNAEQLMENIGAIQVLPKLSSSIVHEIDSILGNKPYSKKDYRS

| Structure (SMILES) | cell count [1] | inhibition [1] | inhibition of aggregation [2] | nuclei count [2] [%] | inhibition [3] | nuclei count [3] [%] | fluorescence slope [4] | NADPH fluorescence slope [5] | slope [6] | inhibition [7] | inhibition [8] |
| --- | --- | --- | --- | --- | --- | --- | --- | --- | --- | --- | --- |
| O=C(O)c1cc(-c2ccccc2Cl)n[nH]1 | 240 | 8% (inactive) | -10.1% (inactive) | 109 | -51% (inactive) | 97.9 | -0.604 (inactive) | -2e-05 (inactive) | 0.00669 (inactive) | 11.2% (inactive) | 22.8% (inactive) |
| COc1ccc(C(=O)N2CCCc3ccccc32)cc1 | 433 | 2.5% (inactive) | -1.4% (inactive) | 107 | 4.7% (inactive) | 110 | -0.519 (inactive) | -8e-05 (inactive) | 0.00477 (inactive) | 7.26% (inactive) | 5.78% (inactive) |
| CCSc1oc(-c2cccs2)nc1S(=O)(=O)c1ccccc1 | 690 | -6.7% (inactive) | -10.8% (inactive) | 101 | -16.9% (inactive) | 104 | -0.56 (inactive) | -3.1e-05 (inactive) | 0.00698 (inactive) | 14.5% (inactive) | 34% (inactive) |
| O=C(NCCc1c[nH]c2ccccc12)c1ccc(S(=O)(=O)NCc2ccco2)cc1 | 398 | 9.3% (inactive) | 14.7% (inactive) | 89.6 | -42.9% (inactive) | 98.6 | -0.578 (inactive) | -2.7e-05 (inactive) | 0.00486 (inactive) | 15.3% (inactive) | 30.7% (inactive) |
| CC(=O)Nc1ccc(S(=O)(=O)NCc2cn3c(C)csc3n2)cc1 | 531 | -7.6% (inactive) | -8.4% (inactive) | 104 | -29.8% (inactive) | 84.3 | -0.588 (inactive) | -3.6e-05 (inactive) | 0.00529 (inactive) | 1.88% (inactive) | 8.5% (inactive) |
| CCCn1c(-c2ccc(F)cc2)cnc1SCC(=O)O | 431 | 9.9% (inactive) | -4.3% (inactive) | 106 | -63.4% (inactive) | 106 | -0.622 (inactive) | -3.6e-05 (inactive) | 0.00449 (inactive) | 16.2% (inactive) | 19.8% (inactive) |
| CCOc1ccccc1OCC(=O)Nc1nnc(COC)s1 | 437 | 2.9% (inactive) | -3.9% (inactive) | 106 | 56.9% (inactive) | 115 | -0.59 (inactive) | -3.4e-05 (inactive) | 0.00402 (inactive) | -15.3% (inactive) | -12.6% (inactive) |
